The text below walks through data of PubChem BioAssay AID1240 (Sanford-Burnham Center for Chemical Genomics, 2008).

Structures are written as SMILES. The whole screen tested about 50,000 compounds, of which about 800 (1.6%) showed an effect of 50% or more. Many of the other results were omitted from the sample, so strong results are more common in it than they were.

Chain of Bcl-2-like protein 10 (Homo sapiens) (Q9HD36 whole entry, looked up): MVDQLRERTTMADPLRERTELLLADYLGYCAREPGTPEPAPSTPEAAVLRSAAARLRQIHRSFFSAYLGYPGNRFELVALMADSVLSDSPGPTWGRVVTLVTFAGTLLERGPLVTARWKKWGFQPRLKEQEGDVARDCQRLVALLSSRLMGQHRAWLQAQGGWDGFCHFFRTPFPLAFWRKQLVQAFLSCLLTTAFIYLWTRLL

The experiment has as its target Bcl-2-like protein 10 (Homo sapiens) (UniProt Q9HD36). Nature of the experiment: Phenotype converters, Bcl-B/TR3 peptide binding displacement, primary biochemical FP (AID 1240).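 Note: 0% = Bcl-B with tracer peptide and DMSO and 100% = tracer peptide lacking Bcl-B.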 As to conditions: GST-Bcl-B / FITC-TR3 peptide fluorescence polarization; stronger effect = higher value; compound at 3.75 mg/L. For orientation: Fluorescence polarisation rises when a labelled molecule tumbles more slowly, as on binding a larger partner.
On to `Fc1ccc(Nc2nc(-c3ccncc3)nc3ccccc23)cc1F`, for which the displacement is 47.8%.

Take `COc1ccc(C2CC(=O)C3=C(C2)Nc2ccccc2NC3c2cc(C)ccc2C)cc1` (stereo unspecified): the displacement turned out to be -3.7%.

As for `CCC(C)NC(=O)C(=O)NCCc1ccccc1` (stereo unspecified), the displacement is 5.5%.

`O=C(/C=C/c1cccc([N+](=O)[O-])c1)Nc1ccc(-c2nc3ccccc3o2)cc1`: the displacement was -5.2%.

Consider `O=C(NNC(=O)c1cc([N+](=O)[O-])ccc1Cl)c1ccc([N+](=O)[O-])cc1`, for which the displacement is -4.8%.

As for `COc1ccc(/C=C2\SC(N3CCCCCC3)=NC2=O)cc1OC`, the displacement was -1.9%.

As to `COc1ccccc1OCCNC(=O)c1ccc(Br)cc1`, the displacement was -19.3%.

As to `COC(=O)C1=C(C)N(c2ccccc2)C(=O)/C1=C\c1ccc(C(=O)OC)cc1`, the displacement worked out at 130%.

Turning to `Cc1cc(NS(=O)(=O)c2ccc(NC(=O)C(Cl)(Cl)Cl)cc2)nc(C)n1`, the displacement was found to be 1.3%.

Turning to `C/C=C/COC(=O)C1=C(C)NC(=O)NC1c1cc(Cl)c(O)c(OC)c1` (stereo unspecified), the displacement is 8.4%.

For `Cc1ccc(Cl)c(OCC(O)Cn2c(C)nc3ccccc32)c1` (stereo unspecified), the displacement worked out at -11.5%.

As for `CCOC(=O)c1c(-c2ccc(C)cc2)csc1NC(=O)C(C)(C)C`, the displacement worked out at 7.5%.

With `O=S(=O)(NC(c1cccs1)C(Cl)(Cl)Cl)c1ccc(Cl)cc1` (stereo unspecified), the displacement came to 7%.

`Cc1cc(OCC(=O)Nc2ccc(Nc3ccccc3)cc2)ccc1Br`: the displacement came out at 1.1%.

Consider `COc1cc(C2/C(=C(\O)c3ccc(F)cc3)C(=O)C(=O)N2c2nncs2)ccc1O` (stereo unspecified), for which the displacement was 8.3%.

For `CCOC(=O)C1=C(O)/C(=C/c2ccc(Br)cc2)SC1=Nc1ccc([N+](=O)[O-])cc1`, the displacement was found to be 15%.

For the molecule `COc1ccc(C(=O)Oc2ccc(/C=C3\SC(N)=NC3=O)cc2)cc1`, the displacement is 10.1%.

Turning to `COc1ccccc1/C=C1/C(=O)NC(=O)N(c2ccccc2OC)C1=O`, the displacement is -2.3%.

`CC(NC(=O)c1cc2cc([N+](=O)[O-])ccc2oc1=O)c1ccccc1` (stereo unspecified): the displacement was 12.2%.

With `Cc1c(-c2ccc(Cl)cc2)nc2ccccc2c1C(=O)O`, the displacement was -6.5%.

As for `O=C(/C=C\Nc1ccc(Br)cn1)c1ccc(Cl)cc1`, the displacement amounted to 61.9%.

For `CC(=O)Nc1ccc(S(=O)(=O)Nc2ccccc2Br)cc1`, the displacement is -2.9%.

On to `O=C1c2c(Cl)ccc(Cl)c2C(=O)N1c1ccccc1O`, for which the displacement was 9.8%.

On to `COc1cc(CNc2ccc(Br)cc2C)cc(OC)c1OC`, for which the displacement worked out at 13.2%.

`Nc1ncc(-c2ccc([N+](=O)[O-])cc2)cn1`: the displacement was -4.1%.

`O=C(O)CCCC(=O)OCc1ccco1`: the displacement worked out at 31.3%.

As for `COC(C(=O)NNC(=O)c1cccc(Cl)c1)c1ccccc1` (stereo unspecified), the displacement worked out at -5.9%.

For `Fc1ccccc1-c1nc(-c2ccc(Br)cc2)no1`, the displacement was 4.3%.

Take `CCOC(=O)C1=C(c2ccccc2)N=c2s/c(=C\c3ccc(O)c(OC)c3)c(=O)n2C1c1ccccc1OC` (stereo unspecified): the displacement was determined as 43.3%.

Take `COc1ccc(C2C(C(C)=O)=C(Nc3ccccc3)CC(C)(O)C2C(C)=O)cc1` (stereo unspecified): the displacement is 1.4%.

Consider `Cc1ccc(S(=O)(=O)N2CCN(C(=O)COc3ccc(Cl)cc3)CC2)cc1`, for which the displacement was -15.1%.

For `O=C1c2ccccc2-c2c(NC3CCCCC3)c(=O)[nH]c3cccc1c23`, the displacement was determined as 150%.

For `O=c1c(-c2ccccc2)[n+]([O-])c2ccccc2n1O`, the displacement was 21.7%.

Regarding `CCn1c2ccccc2c2cc(/C=N/Nc3ccc([N+](=O)[O-])cc3)ccc21`, the displacement stood at -7.5%.

As to `O=c1c(-c2cccs2)[n+]([O-])c2ccccc2n1O`, the displacement was found to be 69.4%.

As to `O=C(/C=C/c1ccccc1)Nc1nc2ccc(Br)cc2s1`, the displacement is 15%.

With `CC(=O)C1=C(O)C(=O)N(C)C1c1ccccc1[N+](=O)[O-]` (stereo unspecified), the displacement was 2.8%.

As to `O=C(Nc1c(C(=O)Nc2cccc(Cl)c2)cnn1-c1ccccc1)c1ccccc1Cl`, the displacement stood at 83%.

As to `O=C1c2ccccc2C(=O)c2c1c(Cl)c(Cl)c(Cl)c2N1CCCC1`, the displacement came out at 8%.

As to `Cc1ccc(S(=O)(=O)Oc2ccc(/C=C3\SC(=S)NC3=O)cc2)cc1`, the displacement was -32.2%.

As to `COc1ccc(C2NC(=O)NC(C)=C2C(=O)Nc2cccc(Cl)c2)cc1` (stereo unspecified), the displacement was 11.4%.

Regarding `O=C1OC(c2ccccc2Br)=N/C1=C\c1cc2c(cc1Cl)OCO2`, the displacement was 116%.

Consider `O=c1[nH]c(=O)n(-c2ccc(Br)cc2)c(O)c1C=C1C=CC=N1`, for which the displacement was 123%.

Regarding `N#C/C(=C/c1ccc(-c2cc(Cl)ccc2Cl)o1)C(=O)O`, the displacement came to 2%.

For `CC(C)C(=O)NC(c1ccc(N(C)C)cc1)c1c(O)ccc2ccccc12` (stereo unspecified), the displacement was 6.4%.

In the case of `c1ccc(-c2cc(-c3cc(-c4ccccc4)on3)no2)cc1`, the displacement was determined as 2.6%.

For the molecule `Cc1cccc(N2CCN(C3=NC(=O)/C(=C/c4ccc(-c5cccc([N+](=O)[O-])c5)o4)S3)CC2)c1`, the displacement turned out to be 9.8%.

In the case of `COC(=O)c1c(NC(=O)c2ccco2)sc2c1CCC2`, the displacement was 91.1%.

Regarding `CSc1nc(-c2ccccc2)nc2[nH]ccc(=O)c12`, the displacement was 110%.

On to `CCOc1c(Br)cc(/C=C2/C(=O)N(c3ccccc3)N=C2C)cc1OC`, for which the displacement came out at -0.6%.

In the case of `CCc1ccccc1NC(=O)c1c(NC(=O)c2ccccc2)sc2c1CCC2`, the displacement was determined as -15.6%.

For the molecule `O=C(CCCC(=O)OCC(F)(F)C(F)F)Nc1nccs1`, the displacement was 9.8%.

With `CCOc1ccc(C(=O)N(C(=O)c2ccc(OCC)cc2)c2ncccc2C)cc1`, the displacement is -0.9%.

As for `O=C1C=Cc2ccccc2/C1=N/Oc1ccc2noc3c2c1C(=O)c1ccccc1-3`, the displacement amounted to 25.9%.

On to `COc1ccc(OC)c(/C=C(/C#N)C(=O)Nc2cccc(Br)c2)c1`, for which the displacement is 100%.

For `Cc1c(Cl)cccc1N1C(=O)c2ccccc2C1=O`, the displacement was 7.1%.

As to `Cc1ccc(-n2nc3cc(C)c(NC(=O)c4ccccc4)cc3n2)cc1`, the displacement is -4.4%.

In the case of `O=C(CN1C(=O)/C(=C/c2cccc(Br)c2)SC1=S)Nc1ccccn1`, the displacement was 69%.

For the molecule `CCC(C)(C)C1CCc2c(sc(NC(=O)c3cnccn3)c2C(=O)OC)C1` (stereo unspecified), the displacement was determined as 6.1%.

Take `CCCOC(=O)c1c(NC(=O)c2c(-c3ccccc3)noc2C)sc2c1CCCCC2`: the displacement was determined as -7.2%.

Take `COc1cc(OC)cc(C(=O)Nc2ccc(-c3nc4cc(C)cc(C)c4o3)cc2)c1`: the displacement was 55.3%.

As for `O=C(CN1C(=O)/C(=C/c2ccc(Br)cc2)SC1=S)Nc1ncc(Cc2cccc([N+](=O)[O-])c2)s1`, the displacement is 17.9%.

Take `O=C(O)CCCN1C(=O)/C(=C\c2ccc(-c3cccc([N+](=O)[O-])c3)o2)SC1=S`: the displacement is 59%.

As to `NC(=O)c1cccc(N=Cc2c(O)ccc3ccccc23)c1`, the displacement is -0.3%.

Turning to `O=C(Nc1ccc2nn(-c3ccc(F)cc3)nc2c1)c1ccc(-c2ccc([N+](=O)[O-])cc2)o1`, the displacement was 8.2%.

On to `CCOC(=O)C1=C(C)N=c2s/c(=C/c3cccc([N+](=O)[O-])c3)c(=O)n2C1c1ccccc1Cl` (stereo unspecified), for which the displacement is 10.2%.
